# High-throughput results: PubChem BioAssay, National Center for Advancing Translational Sciences (NCATS)
# ASM inhibitor = blocks human secretory acid sphingomyelinase; P17405; placental ASM, HMU-PC fluorogenic substrate, 60 min; Potency, µM (doses to about 57.5 µM), inactives show top-dose activity change, negative = inhibition, hits mostly inhibitors; actives 0.006% (n = 340,000); active = well fitted inhibition curve with a large enough effect; inconclusive = small, poorly fitted or top-dose-only effect; inactive = no such curve, though single readings can be large or run the other way
#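 HMU-PC0 cleavage (9 uM final) by human placental ASM, 60 min at 37 °C following 10 min compound exposure at RT; stopped at pH 10, fluorescence Ex 386/Em 447 nm.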
# gsp antagonist = antagonizes gsp, the McCune-Albright syndrome mutation; gsp-mutant cells, cAMP HTRF, 30 min; Potency, µM (top dose mostly 76.9 µM), inactives show at the highest dose activity change, negative = inhibition, usual class: inhibitors; actives 0.4% (n = 340,000); AID 624288; calls by dose curve; cell line not stated here;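 also: intracellular cAMP measured with PDE inhibitor Ro 20-1724 present during compound exposure; % is scaled to controls: 0 for no effect and ±100 for the full control effect; nearly all actives have a fitted effect of over 65% in size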
#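 Cells, 2000/well, grown 16–24 h in DMEM 10% FBS with 0.5 mg/ml G418, then compounds plus […] (300 uM addition stock), 30 min at 37C. cAMP read by HTRF (cAMP-d2 and anti-cAMP antibody-K in lysis buffer) after 30 min RT.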
# BCR signal inh = inhibitors of chronic active B-cell receptor signaling; actives 0.05% (n = 340,000); ABC-DLBCL IkBa-CBG/CBR reporter, luminescence ratio, 4 h; Potency, µM (top dose mostly 46.1 µM), inactives show at the highest dose activity change, negative = inhibition, actives largely listed as inhibitors; active = well fitted inhibition curve with a large enough effect in the signal ratio, with a control signal flat, not every such curve was filed as active; inconclusive = small, poorly fitted or top-dose-only effect, or effect the other way, or a change in a side signal; the % refers to the signal ratio;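 also: plate controls were basal doxycycline-induced cells for no effect and cells given 10 µM MG132 for full effect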
#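 TMD8 human ABC-DLBCL cells with doxycycline-inducible IκBα–green luciferase fusion and unfused red luciferase, in 0.5% FBS medium; compounds up to 46 uM, 4 h at 37C. Green/red luminescence ratio, filter-overlap corrected, fitted to concentration-response curves.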
# MBNL1 CUG block = MBNL1-poly(CUG) RNA binding inhibition | Q9NR56 | TR-FRET MBNL1-His/biotin-(CUG)12 binding, 665/545 ratio | Potency, µM (titrated, usually from 57.5 µM), without a hit: at the top dose activity change, negative = inhibition, usual class: inhibitors | actives 0.036% (n = 280,000) | AID 2675; active = well fitted inhibition curve with a large enough effect in the signal ratio, with a control signal flat, not every such curve was filed as active; inconclusive = small, poorly fitted or top-dose-only effect, or effect the other way, or a change in a side signal; inactive = no such curve, though single readings can be large or run the other way; the % refers to the signal ratio; also: % is scaled to controls: 0 for no effect and ±100 for the full control effect
# Target sequence (Q9NR56 whole entry, looked up): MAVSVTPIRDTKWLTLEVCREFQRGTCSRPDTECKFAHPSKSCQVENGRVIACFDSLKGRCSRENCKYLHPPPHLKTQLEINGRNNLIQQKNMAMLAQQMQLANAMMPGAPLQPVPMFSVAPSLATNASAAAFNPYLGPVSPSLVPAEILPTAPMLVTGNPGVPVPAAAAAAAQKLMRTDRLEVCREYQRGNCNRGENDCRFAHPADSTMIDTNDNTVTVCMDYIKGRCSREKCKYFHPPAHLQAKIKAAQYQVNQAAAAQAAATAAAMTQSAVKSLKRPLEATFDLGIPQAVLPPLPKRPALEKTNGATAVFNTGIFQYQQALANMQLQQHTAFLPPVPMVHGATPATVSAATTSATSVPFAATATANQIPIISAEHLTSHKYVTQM
#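 Compounds (final 92 nM to 58 uM) are added to His-tagged MBNL1 and biotin-(CUG)12, then terbium anti-His antibody and streptavidin-XL665 (5 nM final). After 60 min at room temperature, the 665/545 nm ratio is read.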
# gsp ag = agonists of gsp mutant (McCune-Albright syndrome); gsp mutant cells, cAMP HTRF, 30 min; Potency, µM (series often up to 76.9 µM), inactives show at the top dose activation (cAMP increase), usual class: activators; actives 0.13% (n = 340,000); active = well fitted activation curve with a large enough effect; inconclusive = small, poorly fitted or top-dose-only effect, or another doubt; inactive = no such curve, though single readings can be large or run the other way; cell line not stated here;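 also: phosphodiesterase inhibitor Ro 20-1724 added with compounds to block cAMP breakdown; nearly all actives have a fitted effect of over 60% in size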
#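 Cells in DMEM/10% FBS with G418 were pretreated with compounds in DMSO plus […] (300 uM stock) for 30 min at 37C. cAMP was measured by HTRF (cAMP-d2 plus anti-cAMP antibody-K) after 30 min at room temperature.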
# Active calls of the source: *; i = inactive; ? = inconclusive; . = no result given; [ ] = dose if it differs, or a comment. Compounds with a hit are over-represented: about 0.62% of the library has one in this group of screens. Potency is read from the fitted curve at half-maximal effect.
SMILES,ASM inhibitor,gsp antagonist,BCR signal inh,MBNL1 CUG block,gsp ag
OCCNc1ncnc2ccc(Br)cc12,4%,4%,?,-6%,28%
Cn1c(SCC(=O)NNC(=O)c2ccccc2)nnc1C1CC1,-4%,13%,-8%,2%,5%[15.4 µM]
Cc1ccccc1C(=O)Nc1scc(-c2ccc(Br)cc2)c1C(=O)O,-1%,40µM*,.,.,6%[15.4 µM]
CN(C)S(=O)(=O)c1ccc(-c2csc(N/N=C/c3ccc(O)cc3)n2)cc1,-22%,32µM*,?,-1%,7%[15.4 µM]
O=C(Nc1cccnc1)c1ccc(Cl)c(S(=O)(=O)N2CCCC2)c1,2%,-4%,6%,0%,19%
CCS(=O)(=O)c1nc(S(=O)(=O)c2ccc(Cl)cc2)c(NCCCN2CCOCC2)s1,-1%,4%,3%,-5%,?
NC(=S)n1[nH]c(-c2ccc([N+](=O)[O-])cc2)c(N=Nc2ccc(Cl)cc2)c1=O,-3%,?,10µM*,1%,?
NS(=O)(=O)c1cccc(NC(=O)c2cc(=O)c3ccccc3o2)c1,2%,1%,-4%,?,?
Nc1cc2c3ccccc3ccc2c2ccccc12,i,-15%,.,.,11%[15.4 µM]
C=CCc1ccc(OCCOc2ccc(/C=N/n3cnnc3)cc2OCC)c(OC)c1,-6%,-14%,23µM*,9%,?
CN(C)S(=O)(=O)N1CCC(Oc2cccc(C(=O)NCCC3=CCCCC3)c2)CC1,-2%,35µM*,?,-8%,-38%
COc1ccc(-c2csc(NC(=O)c3ccc(C(C)(C)C)cc3)c2C(=O)O)cc1,9%,32µM*,.,.,-1%[15.4 µM]
CCN(CC(=O)Nc1c(F)cccc1F)C(=O)CCCN1C(=O)c2cccc3cccc(c23)C1=O,.,.,.,.,13µM*
CC1=C(C(=O)Nc2ccccc2)C(c2ccc(Cl)cc2)n2c(s/c(=C/c3cccc(OCC(=O)O)c3)c2=O)=N1 (stereo not given),25µM*,-20%,?,24%,14%
CCC1(CC)Cc2ccccc2-c2[nH]c(=S)[nH]c(=O)c21,0%,11%,.,.,6.3µM*
COc1ccccc1NC(=O)Nc1ccnn1C1CCN(C(=O)c2ccccn2)CC1,1%,14%,4%,2%,-94%
O=C(Nc1ccc(F)cc1)Nn1cnnc1,6%,14%,0%,-23%,-51%
Cc1cc(SCC(=O)NC2CC2)nc2ccccc12,-1%,15%,?,.,22%[15.4 µM]
CC(=O)Nc1ccc(NC(=O)C(C)OC(=O)CC23CC4CC(CC(Br)(C4)C2)C3)cc1 (stereo not given),?,1%,0%,.,-25%
CCCCn1c(SCC(=O)Nc2cc(C)on2)nc2ccccc2c1=O,2%,38%,7%,?,44%
COc1ccc(-n2c(=S)[nH]c3cc(C(=O)NCc4ccccc4)ccc3c2=O)c(OC)c1,-2%,20µM*,13%,-2%,9%[15.4 µM]
CCCc1nc(SCC(=O)c2ccccc2)c2c(=O)n(C)c(=O)n(C)c2n1,?,35µM*,?,-3%,-52%
CCC(CC)C(=O)c1c[nH]c(C(=O)NN)c1,3%,9%,22µM*,-5%,-2%
Cc1ccccc1S(=O)Cc1ccc(C(=O)N2CCN(C3CCCCC3)CC2)o1 (stereo not given),.,.,.,.,-7%
Cc1ccc2c(=O)n3c(nc2c1)C(C)NC(=O)c1cccnc1-3 (stereo not given),.,.,.,.,32µM*
SMILES,ASM inhibitor,gsp antagonist,BCR signal inh,MBNL1 CUG block,gsp ag
COc1cccc2sc(=NC(=O)CS(=O)(=O)c3ccc(F)cc3)n(C)c12,4%,-6%,-7%,.,25%
CCN(CC)S(=O)(=O)c1cccc(C(=O)Nc2cc(C)on2)c1,3%,50µM*,10%,0%,16%
CCOC(=O)C1=C(COC(=O)c2ccc([N+](=O)[O-])o2)NC(=O)NC1C (stereo not given),2%,-12%,?,.,35%
Cc1cc(C(=O)COC(=O)CNS(=O)(=O)c2ccc3ccccc3c2)c(C)n1-c1ccccc1,-4%,6%,?,97%,-9%
Cc1[nH]n(-c2ccccc2)c(=O)c1Sc1ccc(Cl)cc1,2%,-5%,?,3%,-13%
FC(F)(F)c1nc(=S)c2ccccc2[nH]1,-8%,25%,4%,18%,2.2µM*
COc1ccc(C2c3ccsc3CCN2C(=O)NC(C)(C)C)cc1 (stereo not given),1%,32µM*,-15%,-7%,0%
Cc1ccc(-c2nnc(N3CCN(C(=O)c4cccs4)CC3)c3ccccc23)cc1,-3%,45µM*,0%,.,-12%
O=C(C1CCN(S(=O)(=O)c2cccc3nsnc23)CC1)N1CCCCC1,0%,14%,-5%,?,11%
Cc1ccc(S(=O)(=O)Nc2ccc3cc([N+](=O)[O-])ccc3c2[N+](=O)[O-])cc1,-4%,-20%,.,.,18%
CC[C@]12C(=O)N(C)C[C@H]([C@@H]3C(=O)N(C)C(=O)[C@@H]31)N2C(=O)c1ccc(Br)cc1,6%,6%,.,.,-13%
O=C1NCCN1c1ncc([N+](=O)[O-])s1,-4%,5%,9%,.,.
C[C@H](CO)N1C[C@H](C)[C@@H](CN(C)C(=O)Nc2ccc(C(F)(F)F)cc2)Oc2c(NS(=O)(=O)c3ccccc3)cccc2C1=O,-20%,-27%,2%,.,3%
Cc1nnc2sc(SCC(=O)N3CCCCC3)nn2c1=O,2%,9%,-5%,7%,28µM*
COc1ccc(CC(=O)Nc2cc(S(=O)(=O)N3CCCC3)ccc2Cl)c(OC)c1,3%,?,0%,.,1%
CCOC(=O)c1c(NC(=O)C2CC(Cl)=CCC2C(=O)O)sc2c1CC(C)(C)OC2 (stereo not given),-3%,14µM*,-2%,-5%,23%[15.4 µM]
Cc1cn(C)c(CC(=O)NCc2ccc(F)cc2)c1C(=O)O,.,.,-10%,.,.
O=C(Nc1ccc(N2CCN(C(=O)c3ccccc3)CC2)cc1)c1cc2ccccc2o1,40%,35µM*,10%,3%,-10%
CC(=O)c1c(C)[nH]c(C(=O)OCC(=O)Nc2cc(S(=O)(=O)N3CCCC3)ccc2Cl)c1C,-8%,-10%,?,0%,9%
COc1ccc(C2=NS(=O)(=O)N(C)C(C(=O)Nc3ccc(C(C)=O)cc3)=C2)cc1OC,-29%,32µM*,?,?,35%
COc1c(F)c(F)c(C(=O)Nc2ccc3oc(-c4ccncc4)nc3c2)c(F)c1F,13%,28µM*,10%,100%,-20%
O=S1(=O)CCN(C2CC2)CC1,.,.,.,.,-1%
O=C(OCC(=O)N1CCCCC1)c1cccc(NS(=O)(=O)c2ccccc2)c1,1%,-2%,?,.,12%
